The target of experiment [1] is Progesterone receptor (Homo sapiens) (UniProt P06401). In words: qHTS assay to identify small molecule agonists of the progesterone receptor (PR) signaling pathway (AID 1346784; calls by dose curve; also: nearly all actives have a fitted effect of over 30% in size). Summed up:
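Seed PR-UAS-bla HEK 293T cells (2% charcoal-stripped FBS), incubate 6 hr at 37C; add compounds in DMSO, 16 hr at 37C; add LiveBLAzer B/G substrate, 2 hr RT; read fluorescence intensity.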
(qHTS replaces the single test concentration by a dilution series.)

Experiment [2] can be described thus: qHTS assay to identify small molecule agonists of the progesterone receptor (PR) signaling pathway - cell viability counter screen (AID 1346799; calls by dose curve; also: nearly all actives have a fitted effect of over 45% in size). Summed up:
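Using the same plates as the PR reporter screen, HEK293T PR-UAS-bla cells received compounds for 16 hr at 37C and were then lysed with CellTiter-Glo; luminescence was read 30 min later at room temperature.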

Experiment [3] in a line: qHTS assay to identify small molecule agonists of the TGF-beta/Smad signaling pathway (AID 1346859; active = well fitted activation curve with a large enough effect in the signal ratio in the repeat runs, not every such curve was filed as active; the % refers to the signal ratio; also: series mostly up to about 77 µM). In outline: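 Beta-lactamase reporter activity downstream of Smad binding elements was measured in stably transfected HEK 293T cells; compounds were incubated for 5 hr, substrate for 2 hr at room temperature.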
Experiment [4] concerns the target Thyrotropin-releasing hormone receptor (Homo sapiens) (UniProt P34981). In words: qHTS assay to identify small molecule antagonists of the thyrotropin-releasing hormone receptor (TRHR) signaling pathway (AID 1346877; active = well fitted inhibition curve with a large enough effect in the repeat runs, not every such curve was filed as active; also: series mostly up to about 51 µM). In outline: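 TRHR-expressing HEK293 cells loaded with calcium dye for 2 h at 37 C; compounds pre-incubated 5 min at room temperature before TRH challenge at 1 nM final. Intracellular calcium fluorescence read kinetically for 3 min; 15 concentrations in triplicate.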

The target is the same in experiment [5]. In words: qHTS assay to identify small molecule agonists of the thyrotropin-releasing hormone receptor (TRHR) signaling pathway (AID 1346891; calls by dose curve; also: series mostly up to about 58 µM). In outline: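 Overnight-plated (18 h, 37 °C, 5% CO2) TRHR-Hek293 cells; 2 h calcium dye at 37 °C; compound in DMSO; 3-min kinetic fluorescence read.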
A short description of experiment [6]: Human pregnane X receptor (PXR) small molecule agonists, qHTS cell viability counter screen (AID 1346977). Also: nearly all actives have a fitted effect of over 50% in size. Also: potency is read from the fitted curve at half-maximal effect. Summed up: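 After a 5hr pre-incubation, PXR-Luc HepG2 cells received compounds plus positive control in DMSO and were kept 24hr at 37C. Cell viability was quantified by fluorescence from CellTiter-Fluor added for the final hour.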
Experiment [7] in a line: Caspase-3/7 induction in CHO-K1 cells by small molecules, qHTS cell viability counter screen (AID 1346979). Also: nearly all actives have a fitted effect of over 35% in size. Also: potency is read from the fitted curve at half-maximal effect. In outline: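 Multiplexed with Caspase-Glo 3/7 in CHO-K1 cells, this counter screen added CellTiter-Fluor after 16hr of compound exposure and recorded fluorescence 1hr later.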
A short description of experiment [8]: Caspase-3/7 induction in CHO-K1 cells by small molecules, qHTS assay (AID 1346980). Also: nearly all actives have a fitted effect of over 15% in size. Also: potency is read from the fitted curve at half-maximal effect. In outline: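 Wild-type cells were seeded at 1,500 per well and settled 5 hr at 37 C, 5% CO2, then exposed to DMSO-dissolved compounds for 17 hr. Caspase-Glo 3/7 reagent was added, and luminescence was read after 30min at room temperature.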
Experiment [9] can be described thus: Caspase-3/7 induction in HepG2 cells by small molecules, qHTS cell viability counter screen (AID 1346981). Also: nearly all actives have a fitted effect of over 30% in size. Also: potency is read from the fitted curve at half-maximal effect. In outline:
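Wild-type HepG2 cells, 2,000/well, settled 5 hr at 37 C, 5% CO2 before compound addition. Viability read by CellTiter-Fluor fluorescence, reagent added after 16 hr compound exposure, then 1 hr at 37C, in the same wells as the caspase read.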

Experiment [10] concerns the target Cytochrome P450 2D6 (Homo sapiens) (UniProt P10635). In words: Cytochrome P450 Family 2 Subfamily D Member 6 (CYP2D6) small molecule antagonists: luciferase reporter qHTS assay (AID 1671196). Also: nearly all actives have a fitted effect of over 50% in size. Also: potency is read from the fitted curve at half-maximal effect. Summed up: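 Cell-free P450-Glo system: CYP2D6 with proluciferin substrate was pre-incubated with compound for 10 min, then reacted with NADPH regeneration for 1 h at room temperature. Luciferin product was detected after 20 min, and data were reported as relative luminescence units.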
In general terms: A reporter such as luciferase makes a cellular process visible.

Experiment [11] addresses Cytochrome P450 2C19 (Homo sapiens) (UniProt P33261). In words: Cytochrome P450 Family 2 Subfamily C Member 19 (CYP2C19) small molecule antagonists: luciferase reporter qHTS assay (AID 1671197). Also: nearly all actives have a fitted effect of over 65% in size. Also: potency is read from the fitted curve at half-maximal effect. Summed up: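 Compounds were tested on CYP2C19 activity via proluciferin conversion to luciferin. The 37C, 1 h reaction followed NADPH addition; detection reagent stopped it.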
Experiment [12] can be described thus: qHTS assay to identify small molecule antagonists of the TGF-beta/Smad signaling pathway - cell viability counter screen (AID 1346824). Also: nearly all actives have a fitted effect of over 50% in size. In outline:
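SBE-bla HEK 293T cells were plated overnight at 37 C, then given compounds in DMSO plus TGF-beta1 (added as 0.25 ng/mL solution) for 5 hr. After the bla read, CellTiter-Glo was added to the same wells and luminescence read after 30 min at room temperature.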

The nature of experiment [13]: qHTS assay to identify small molecule agonists of the TGF-beta/Smad signaling pathway - cell viability counter screen (AID 1346829). Also: top concentration of the series differs between compounds; nearly all actives have a fitted effect of over 45% in size. In outline: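 In parallel with the Smad reporter read, viability of HEK 293T cells stably carrying SBE-bla is quantified by ATP luminescence following 5 hr compound treatment.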
Experiment [14] in a line: Caspase-3/7 induction in HepG2 cells by small molecules, qHTS assay (AID 1346978). Also: nearly all actives have a fitted effect of over 15% in size. Summed up:
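Wild-type HepG2 cells (2,000/well) were settled 5 h at 37 C, 5% CO2, then exposed to compounds in DMSO for 17 h. Caspase-3/7 activity was read by luminescence 30 min after adding Caspase-Glo 3/7 reagent at room temperature.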

The target in experiment [15] is Nuclear receptor subfamily 1 group I member 2 (Homo sapiens) (UniProt O75469). In words: Human pregnane X receptor (PXR) small molecule agonists, qHTS assay (AID 1346982). Also: nearly all actives have a fitted effect of over 35% in size. Also: potency is read from the fitted curve at half-maximal effect. Summed up:
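PXR-Luc HepG2 reporter cells (CYP3A4-driven luciferase) in 5% charcoal-stripped FBS medium, plated 5 h before compound addition, then treated 24 h at 37C. Luciferase read by ONE-Glo luminescence after 30 min at room temperature.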

In experiment [16] the target is Nuclear receptor subfamily 1 group I member 2 (Rattus norvegicus) (UniProt Q9R1A7). In words: Rat pregnane X receptor (rPXR) activation by small molecules, qHTS assay (AID 1346983). Also: nearly all actives have a fitted effect of over 20% in size. The note with it: rPXR luciferase reporter cells, One-Glo luminescence, 24 h; max activation: hits give high values. Summed up:
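Cell-based rPXR luciferase reporter assay, 2,000 cells per well, rested 5hr at 37 C before compound addition in DMSO, then 24 hr at 37 C. One-Glo reagent was added and luminescence read after 30 min at room temperature.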

Experiment [17] addresses Nuclear receptor subfamily 1 group I member 2 (Homo sapiens) (UniProt O75469). In words: CYP3A4 induction through human pregnane X receptor (PXR) by small molecules, qHTS assay (AID 1346984). Also: nearly all actives have a fitted effect of over 40% in size. In outline: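 DPX-2 HepG2 cells carrying a PXR response element and CYP3A4-promoter luciferase construct, treated with compounds 24 hr at 37C. Then P450-Glo CYP3A4 Luciferin-IPA substrate (3uM final) for 3 hr at 37C, One-Glo added, luminescence read.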

The target is the same in experiment [18]. In words: Human pregnane X receptor (PXR) activation by small molecules, qHTS assay (AID 1346985). Also: nearly all actives have a fitted effect of over 40% in size. In outline:
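DPX-2 cells (HepG2 co-transfected with a PXR response element and a CYP3A4-promoter luciferase construct) were seeded at 2,000 per well, rested 5 hr at 37C, then exposed to DMSO-dissolved compounds for 24 hr. Activation was read as luciferase luminescence.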

The nature of experiment [19]: qHTS assay to identify small molecule antagonists of the progesterone receptor (PR) signaling pathway - cell viability counter screen (AID 1346798). Also: series mostly up to about 92 µM; nearly all actives have a fitted effect of over 50% in size. Summed up:
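Measures cytotoxicity in parallel with the PR antagonist reporter read: HEK293T PR-UAS-bla cells get compound and R5020 for 16 hr, and remaining viable cells are quantified by CellTiter-Glo luminescence.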

Experiment [20] deals with Progesterone receptor (Homo sapiens) (UniProt P06401). In words: qHTS assay to identify small molecule antagonists of the progesterone receptor (PR) signaling pathway (AID 1346795; active = well fitted inhibition curve with a large enough effect in the signal ratio in the repeat runs, not every such curve was filed as active; the % refers to the signal ratio). Summed up: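 Screening used a GripTite HEK293T line with PR-responsive UAS-beta-lactamase. Cells were challenged with compound in the presence of 1 nM R5020 final for 16 hr at 37C; B/G FRET substrate, 2 hr room temperature, fluorescence.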
Chain of Progesterone receptor (Homo sapiens) (P06401 whole entry, looked up): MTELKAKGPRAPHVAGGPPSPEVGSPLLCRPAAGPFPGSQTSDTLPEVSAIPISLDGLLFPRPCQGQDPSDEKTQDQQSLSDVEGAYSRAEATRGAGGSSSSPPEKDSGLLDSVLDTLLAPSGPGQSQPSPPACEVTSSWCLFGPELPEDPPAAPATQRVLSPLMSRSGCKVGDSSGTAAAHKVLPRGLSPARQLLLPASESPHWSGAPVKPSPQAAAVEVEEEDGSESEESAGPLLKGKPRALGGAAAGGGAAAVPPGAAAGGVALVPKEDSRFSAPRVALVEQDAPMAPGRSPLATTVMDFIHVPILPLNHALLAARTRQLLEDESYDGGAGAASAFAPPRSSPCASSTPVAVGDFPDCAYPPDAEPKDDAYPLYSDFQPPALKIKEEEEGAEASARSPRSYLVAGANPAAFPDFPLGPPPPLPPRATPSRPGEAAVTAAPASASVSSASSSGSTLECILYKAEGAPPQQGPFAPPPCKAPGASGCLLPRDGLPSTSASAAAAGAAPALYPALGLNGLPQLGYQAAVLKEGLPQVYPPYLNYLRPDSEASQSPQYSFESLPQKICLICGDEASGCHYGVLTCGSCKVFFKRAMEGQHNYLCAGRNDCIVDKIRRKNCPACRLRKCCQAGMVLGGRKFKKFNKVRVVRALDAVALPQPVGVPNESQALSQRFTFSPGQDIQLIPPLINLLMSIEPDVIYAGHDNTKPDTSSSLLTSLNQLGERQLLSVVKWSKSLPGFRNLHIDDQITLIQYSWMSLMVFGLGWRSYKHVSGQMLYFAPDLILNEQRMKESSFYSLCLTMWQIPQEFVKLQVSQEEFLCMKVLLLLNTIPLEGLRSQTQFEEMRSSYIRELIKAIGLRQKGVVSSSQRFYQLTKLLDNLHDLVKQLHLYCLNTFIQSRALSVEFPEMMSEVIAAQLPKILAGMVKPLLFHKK

Results filed as inconclusive are left out. Activity calls are given as the source filed them. Unless noted, calls follow the shape of the dose curve; as a rule, active = well fitted curve in the direction sought with a large enough effect in the repeat runs; inconclusive = weak or mixed curves; inactive = no such curve, though single readings can be large; an effect the other way counts as inactive or inconclusive.
% is scaled to controls: 0 for no effect and ±100 for the full control effect.

Chain of Cytochrome P450 2D6 (Homo sapiens) (P10635 whole entry, looked up): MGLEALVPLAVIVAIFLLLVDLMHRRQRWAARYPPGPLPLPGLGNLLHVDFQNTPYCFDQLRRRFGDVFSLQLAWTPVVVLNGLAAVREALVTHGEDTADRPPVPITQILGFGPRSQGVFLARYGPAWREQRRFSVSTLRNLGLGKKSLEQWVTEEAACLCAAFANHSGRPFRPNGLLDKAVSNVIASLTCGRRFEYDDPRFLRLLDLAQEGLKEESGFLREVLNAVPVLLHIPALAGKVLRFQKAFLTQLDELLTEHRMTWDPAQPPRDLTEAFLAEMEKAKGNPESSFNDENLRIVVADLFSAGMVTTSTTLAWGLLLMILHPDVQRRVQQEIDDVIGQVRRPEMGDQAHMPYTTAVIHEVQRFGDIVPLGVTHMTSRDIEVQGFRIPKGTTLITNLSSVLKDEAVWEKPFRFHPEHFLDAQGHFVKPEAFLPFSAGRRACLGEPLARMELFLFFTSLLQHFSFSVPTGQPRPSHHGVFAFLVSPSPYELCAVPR
Chain of Thyrotropin-releasing hormone receptor (Homo sapiens) (P34981 whole entry, looked up): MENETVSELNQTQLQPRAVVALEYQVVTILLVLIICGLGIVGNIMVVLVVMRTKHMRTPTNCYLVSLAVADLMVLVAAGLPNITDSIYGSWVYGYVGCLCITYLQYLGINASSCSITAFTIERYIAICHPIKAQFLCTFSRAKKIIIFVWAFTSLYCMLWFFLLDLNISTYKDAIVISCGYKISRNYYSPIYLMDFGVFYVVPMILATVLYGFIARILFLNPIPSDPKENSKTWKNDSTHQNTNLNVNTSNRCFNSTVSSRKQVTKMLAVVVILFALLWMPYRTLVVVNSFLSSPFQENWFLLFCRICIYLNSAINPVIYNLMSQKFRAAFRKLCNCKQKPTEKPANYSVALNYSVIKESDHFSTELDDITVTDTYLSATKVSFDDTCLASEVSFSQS
Chain of Nuclear receptor subfamily 1 group I member 2 (Homo sapiens) (O75469 whole entry, looked up): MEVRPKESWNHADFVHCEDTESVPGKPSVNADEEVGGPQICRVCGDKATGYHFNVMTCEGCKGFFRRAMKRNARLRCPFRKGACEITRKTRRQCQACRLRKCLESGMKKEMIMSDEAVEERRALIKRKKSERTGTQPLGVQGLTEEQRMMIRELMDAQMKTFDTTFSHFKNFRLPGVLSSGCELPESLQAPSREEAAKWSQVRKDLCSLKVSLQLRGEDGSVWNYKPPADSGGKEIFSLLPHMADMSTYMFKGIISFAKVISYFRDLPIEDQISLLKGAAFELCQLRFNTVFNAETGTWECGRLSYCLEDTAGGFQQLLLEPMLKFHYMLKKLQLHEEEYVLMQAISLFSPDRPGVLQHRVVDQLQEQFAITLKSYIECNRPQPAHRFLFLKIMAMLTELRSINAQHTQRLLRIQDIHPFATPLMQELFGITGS
Chain of Nuclear receptor subfamily 1 group I member 2 (Rattus norvegicus) (Q9R1A7 whole entry, looked up): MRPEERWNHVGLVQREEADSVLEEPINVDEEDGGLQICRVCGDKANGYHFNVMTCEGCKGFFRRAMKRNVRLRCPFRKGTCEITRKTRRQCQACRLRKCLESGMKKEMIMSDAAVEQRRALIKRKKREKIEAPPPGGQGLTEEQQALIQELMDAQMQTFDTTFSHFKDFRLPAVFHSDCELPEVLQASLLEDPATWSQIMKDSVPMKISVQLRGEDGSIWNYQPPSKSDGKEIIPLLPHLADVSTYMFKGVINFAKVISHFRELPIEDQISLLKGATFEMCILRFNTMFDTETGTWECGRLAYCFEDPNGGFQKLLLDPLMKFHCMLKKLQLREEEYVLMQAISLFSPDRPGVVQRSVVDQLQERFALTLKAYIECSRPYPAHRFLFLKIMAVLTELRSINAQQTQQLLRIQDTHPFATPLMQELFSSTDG
Chain of Cytochrome P450 2C19 (Homo sapiens) (P33261 whole entry, looked up): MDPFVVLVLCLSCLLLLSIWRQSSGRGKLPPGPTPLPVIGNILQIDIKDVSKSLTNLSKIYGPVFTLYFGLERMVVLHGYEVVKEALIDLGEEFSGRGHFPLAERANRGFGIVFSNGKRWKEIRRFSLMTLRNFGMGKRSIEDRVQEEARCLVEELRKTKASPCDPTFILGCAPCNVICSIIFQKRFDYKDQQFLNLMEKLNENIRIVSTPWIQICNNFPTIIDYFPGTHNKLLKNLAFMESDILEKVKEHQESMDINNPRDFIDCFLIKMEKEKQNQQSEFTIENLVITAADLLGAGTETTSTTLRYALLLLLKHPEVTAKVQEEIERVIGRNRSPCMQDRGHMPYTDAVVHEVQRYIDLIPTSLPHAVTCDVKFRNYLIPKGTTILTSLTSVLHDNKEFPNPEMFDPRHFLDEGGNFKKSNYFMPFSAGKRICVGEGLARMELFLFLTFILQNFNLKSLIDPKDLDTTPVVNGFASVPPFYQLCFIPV

With `O=C1NCCN1CCN1CCC(c2cn(-c3ccc(F)cc3)c3ccc(Cl)cc23)CC1`, in experiment [1], the outcome was inactive. Also, the Potency result in [2], in experiment [3], in experiment [4], in experiment [5] and in experiment [11] was “inactive” in each case. Also, the Potency in experiment [6] was 29.8 µM (active); in experiment [7], 26.6 µM (active); in experiment [8] it was 26.6 µM (active); in experiment [9], 29.8 µM (active); in experiment [10], 4.36 µM (active).
Turning to `COC(=O)[C@]1(C)CCC[C@@]2(C)[C@H]1CC=C1C=C(C(C)C)CC[C@@H]12`, in experiment [1], the compound was called inactive. Moreover, the Potency result in experiment [12], in experiment [13], in [3], in [4], in experiment [6] and in experiment [14] was “inactive” each time. Besides, the Potency result in experiment [7], in [8] and in experiment [9] was “inactive” each time. The Potency in experiment [15] is 17.2 µM (active); in experiment [11] it was 28.3 µM (active).
For the compound `C=CC(=O)OCC(O)COc1ccccc1` (stereo not drawn), the call in [1] was inactive. Moreover, the Potency entry in experiment [2], in experiment [12], in [13], in experiment [3], in [4] and in experiment [5] was “inactive” in each case. The Potency entry in [6], in [14], in experiment [8], in experiment [15] and in experiment [10] was “inactive” throughout. Moreover, the Potency in experiment [7] was 61.1 µM (active); in experiment [11], 35.6 µM (active).
For `S=P(N1CC1)(N1CC1)N1CC1`, the call in [1] was inactive. Moreover, the Potency entry in [13], in [3], in experiment [5], in experiment [6], in experiment [14] and in [8] was “inactive” each time. For the same compound, the Potency entry in experiment [17] and in experiment [18] was “inactive” each time. The max activation in experiment [16] is -4.01% (inactive). In addition, the Potency was 48.6 µM (active) in experiment [10] and 9.42 µM (active) in experiment [11].
As to `C[C@]12CC[C@H]3C(=CCc4cc(O)ccc43)[C@@H]1CCC2=O`, the call in experiment [1] was inactive. The Potency entry in experiment [12], in experiment [13], in experiment [3], in experiment [4], in [5] and in [6] was “inactive” in each case. The figures for the Potency in [7], in [15] and in experiment [11] were 61.1 µM (active), 27.3 µM (active) and 31.7 µM (active), respectively.
Take `CCCCOC(=O)C(C)CC` (stereo not drawn): in experiment [1], the call was inactive. The Potency result in experiment [2], in experiment [12], in experiment [13], in [3], in experiment [5] and in experiment [6] was “inactive” throughout. Further, the Potency result in experiment [14], in experiment [7], in experiment [8], in [9], in experiment [15] and in [10] was “inactive” throughout.
`Cc1cc(Nc2ccc(O)cc2)ccc1N`: the result in [1] was inactive. The Potency result in experiment [19], in experiment [12], in [13], in experiment [3] and in experiment [14] was “inactive” each time. Moreover, the Potency is 30.5 µM (active) in [6]; 27.2 µM (active) in experiment [7]; 21.6 µM (active) in experiment [8]; 48.3 µM (active) in experiment [9]; 9.64 µM (active) in experiment [15]; 39.8 µM (active) in experiment [10]. Moreover, the Potency in experiment [11] was 19.9 µM (active).
In the case of `CC(C)N=C(N)/N=C(\N)Nc1ccc(Cl)cc1`, the outcome in experiment [1] was inactive. Further, the Potency entry in experiment [2], in experiment [12], in experiment [13], in experiment [3], in [5] and in experiment [14] was “inactive” throughout. The Potency result in [8], in experiment [9], in [15], in experiment [17] and in experiment [18] was “inactive” in each case. For the same compound, the Potency in experiment [7] was 11.9 µM (active); in experiment [10] it was 5.49 µM (active); in [11], 15.5 µM (active). Moreover, the max activation in [16] is -16.8% (inactive).
Take `CCCCCCCC/C=C\CCCCCCCC(=O)NCc1ccc(O)c(OC)c1`: the outcome in [1] was inactive. Besides, the Potency entry in [12], in experiment [13], in experiment [3], in experiment [6], in [14] and in experiment [7] was “inactive” throughout. The Potency result in experiment [8], in experiment [9], in [15], in [17] and in [18] was “inactive” each time. In experiment [16], the max activation was -4.67% (inactive).
In the case of `CCc1c(Br)c(Br)c(Br)c(Br)c1Br`, the Potency result in experiment [20], in [19], in experiment [2], in [12], in [13] and in experiment [3] was “inactive” in each case. The Potency result in experiment [4], in [5], in experiment [6], in experiment [14], in experiment [7] and in experiment [8] was “inactive” in each case. The Potency entry in experiment [9], in experiment [15] and in [11] was “inactive” in each case.
Turning to `O=C(c1ccccc1)c1cc(Cl)ccc1O`, the outcome in [1] was inactive. Moreover, the Potency entry in [12], in [13], in experiment [3], in experiment [5], in [6] and in experiment [14] was “inactive” in each case. Further, the Potency result in experiment [7] and in experiment [8] was “inactive” throughout. Besides, the values for the Potency in [10] and in experiment [11] were 37.9 µM (active) and 1.9 µM (active), respectively.
In the case of `CCc1ccc(O)c(C(C)(C)C)c1`, the call in experiment [1] was inactive. The Potency result in experiment [19], in experiment [12], in [13], in experiment [3], in [4] and in [5] was “inactive” throughout. Besides, the Potency result in [6], in experiment [8], in [9], in [15] and in experiment [10] was “inactive” each time. Besides, in experiment [11], the Potency is 17.8 µM (active).

For the origin of these results see PubChem BioAssay (Tox21).
